Screening results from PubChem BioAssay.
Pf Dd2 growth: inhibitors of Plasmodium falciparum Dd2 growth | activity change, % at 10 µM | P. falciparum Dd2 growth, SYBR Green, 72 h; hits give low values | 2.3% of 94,000 active; in the data active = activity change below about -80%; inconclusive = no clear call, values can overlap the other calls
T cruzi growth-1: inhibitors of T. cruzi proliferation | AID 624255 | 5.9% of 77,000 active | T. cruzi beta-gal in NIH3T3, GalScreen luminescence, 90 h | inhibition, % at 8.34 µM;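 active = mean inhibition above about 93%, with at least 55% of replicates each passing it, limit read from the data, passing the limit was not always enough; inconclusive = only one of those two conditions holds; inactive = neither condition holds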
C diff HTS: C. difficile growth inhibition; growth activity, negative = inhibition, % at 16 µg/mL (by protocol); Clostridium difficile clinical isolate growth, OD600, 24 h; hits give low values; 0.25% of 86,000 active;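 active = mean growth activity at or below -80% and every replicate also at or below -80%; inconclusive = mean at or below -80% but some replicate above -80%; inactive = mean growth activity above -80%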;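 note: 0% = DMSO wells and -100% = levofloxacin 16 µg/mL wells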
T cruzi growth-2: Trypanosoma cruzi proliferation inhibition | shares compounds with T cruzi growth-1 | T. cruzi beta-gal in NIH3T3, GalScreen luminescence, 90 h | inhibition, % at 8.35 µM | 72% of 5,600 active | AID 651739;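 active = mean replicate inhibition above about 95% and at least 55% of replicates individually reaching it, limit read from the data; inconclusive = only one of the two criteria is met; inactive = neither criterion is met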
T cruzi growth-3: blocks T. cruzi growth in NIH3T3 host cells | shares compounds with T cruzi growth-1 | T. cruzi beta-gal in NIH3T3, GalScreen luminescence, 90 h | inhibition, % at 2.09 µM | 21% of 5,600 active | AID 651740;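 active = mean inhibition above about 95%, with at least 55% of replicates also reaching it, limit read from the data; inconclusive = meets just one of the two conditions; inactive = meets neither condition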;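 note: plate controls were neutral control median for no effect and positive control median for full effect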
NIH3T3 tox: kills mouse NIH/3T3 fibroblasts; cytotoxicity (signal decrease), % at 8.35 µM; 14% of 5,600 active; AID 651742; NIH/3T3 viability, CellTiter-Glo ATP luminescence, 90 h; shares compounds with T cruzi growth-1;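 active = mean signal decrease across replicates above about 35% based on untreated-well scatter, with enough replicates individually passing, limit read from the data; inconclusive = no rule stated though some were filed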;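 note: 0% = median of neutral control wells and 100% = median of positive control wells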
3T3 cytotox 2: cytotoxicity in mouse NIH/3T3 fibroblasts; inhibition, % at 24.9 µM; AID 651744; NIH/3T3 viability, CellTiter-Glo ATP luminescence, 90 h; 56% of 5,600 active; shares compounds with T cruzi growth-1;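 active = mean loss of cell viability signal at or above a set limit, and enough replicates individually reaching it; inconclusive = meets only the mean limit or only the replicate share; inactive = meets neither condition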;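 note: 0% = median of neutral control wells and 100% = median of positive control wells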
Starred values were filed as active, the others as inactive; ? = inconclusive; · = no result given. Sampled rows, rich in hits. Any-hit rate of the full collection: about 6.7%.

SMILES	Pf Dd2 growth	T cruzi growth-1	C diff HTS	T cruzi growth-2	T cruzi growth-3	NIH3T3 tox	3T3 cytotox 2
C[C@H](CO)N1C[C@H](C)[C@H](CN(C)Cc2ccc(C(=O)O)cc2)Oc2c(NS(=O)(=O)c3cn(C)cn3)cccc2C1=O	-2	?	-8	76	4	-3	5
CN(C)C(=O)c1ccc(-c2ccc([C@@H]3[C@H](CO)N4CCCCN(C(=O)C5CC5)C[C@@H]34)cc2)cc1	-12	67	3	·	·	·	·
C[C@@H]1CN([C@H](C)CO)C(=O)c2cccc(NC(=O)C3CCOCC3)c2O[C@H]1CN(C)Cc1ccc(Oc2ccccc2)cc1	-39	?	-2	102*	52	27	4
C[C@H](CO)N1C[C@H](C)[C@@H](CN(C)Cc2ccc3c(c2)OCO3)Oc2ccc(NC(=O)Nc3cccc4ccccc34)cc2CC1=O	-29	109*	8	101*	104*	41*	52*
N#C[C@H]1[C@H](c2ccc(C3=CCCC3)cc2)[C@H](CO)N1C(=O)C1CC1	-13	102*	-2	96*	50	8	15
N#Cc1cccc(-c2ccc([C@H]3[C@@H](CO)N4CCCCN(C(=O)Nc5cccc(F)c5)C[C@H]34)cc2)c1	-69	81	38	·	·	·	·
CC(C)NC(=O)N(C)C[C@@H]1Oc2cc(C#Cc3ccc(F)cc3)ccc2S(=O)(=O)N([C@H](C)CO)C[C@@H]1C	-29	111*	-5	97*	?	11	10
C[C@@H]1CN([C@@H](C)CO)C(=O)c2cccc(NC(=O)c3ccncc3)c2O[C@@H]1CN(C)Cc1ccc(C(=O)Nc2ccccc2N)cc1	-35	?	-2	89	48	21	67*
COc1ccc(CNC(=O)C[C@@H]2C[C@@H]3c4cc(NC(=O)CN(C)C)ccc4O[C@@H]3[C@@H](CO)O2)cc1	13	34	1	·	·	·	·
Cc1ccc(-c2ccc3c(c2)O[C@H](CN(C)Cc2cncnc2)[C@H](C)CN([C@H](C)CO)S3(=O)=O)cc1	17	·	·	·	·	·	·
O=S(=O)(c1ccccc1F)N1CC[C@@H]2[C@H](CO)Nc3ccc(-c4ccccc4F)cc3[C@@H]21	8	45	7	·	·	·	·
CCCNC(=O)Nc1ccc2c(c1)OC[C@H](C)N(Cc1ccccc1)C[C@H](C)[C@@H](OC)CN(C)C2=O	-35	·	-19	·	·	·	·
C[C@H]1CN([C@@H](C)CO)C(=O)Cc2cc(NC(=O)c3ccncc3)ccc2O[C@H]1CN(C)C(=O)Nc1cccc2ccccc12	-30	-15	-4	·	·	·	·
C[C@H](CO)N1C[C@H](C)[C@H](CN(C)C(=O)Nc2ccc(F)cc2)OCCCC[C@H](C)Oc2ccc(NC(=O)C3CCCCC3)cc2C1=O	-11	75	6	·	·	·	·
CCCC#Cc1ccc2c(c1)O[C@H](CN(C)Cc1cccnc1)[C@H](C)CN([C@H](C)CO)S2(=O)=O	-30	115*	3	106*	74	53*	31*
Cc1ccccc1-c1ccc([C@H]2[C@@H](CO)N3CCCCN(S(=O)(=O)c4cn(C)cn4)C[C@H]23)cc1	17	102*	-10	61	14	8	44*
COc1ccc(S(=O)(=O)N(C)C[C@H]2Oc3ccc(NC(=O)Cn4cnnn4)cc3C(=O)N([C@@H](C)CO)C[C@H]2C)cc1	-16	100*	-6	37	-33	10	6
C[C@@H]1CN([C@@H](C)CO)C(=O)c2cc(NS(=O)(=O)c3ccc(Cl)cc3)ccc2O[C@@H](C)CCCCO[C@H]1CN(C)Cc1ccccc1	-39	109*	2	109*	107*	17	88*
COCC(=O)N1C[C@@H]2[C@H](c3ccccc31)[C@H](CO)N2Cc1ccccc1Cl	3	-5	-11	·	·	·	·
CC(=O)N(C)C[C@H]1Oc2cc(C#CC3CCCC3)ccc2S(=O)(=O)N([C@H](C)CO)C[C@H]1C	-21	102*	-5	96*	84	-2	62*
Cc1ccc(S(=O)(=O)N(C)C[C@H]2Oc3cc(Br)ccc3S(=O)(=O)N([C@H](C)CO)C[C@@H]2C)cc1	-72	110*	8	107*	81	33	61*
COc1ccc(CN(C)C[C@H]2OCCCC[C@H](C)Oc3ccc(NC(=O)Nc4ccc(C(F)(F)F)cc4)cc3C(=O)N([C@H](C)CO)C[C@H]2C)cc1	-69	48	-26	·	·	·	·
C/C=C/c1cnc2c(c1)C(=O)N([C@H](C)CO)C[C@@H](C)[C@@H](CN(C)Cc1ccc(F)cc1)O2	-22	119*	6	?	-21	-5	?
CO[C@@H]1CN(C)C(=O)c2ccc(NC(=O)NC3CCCCC3)cc2OC[C@@H](C)NC[C@H]1C	20	46	·	·	·	·	·
O=C(C[C@H]1C[C@@H]2c3cc(NC(=O)Nc4ccccc4)ccc3O[C@@H]2[C@@H](CO)O1)NCc1cccc(F)c1	-41	50	-3	·	·	·	·
SMILES	Pf Dd2 growth	T cruzi growth-1	C diff HTS	T cruzi growth-2	T cruzi growth-3	NIH3T3 tox	3T3 cytotox 2
CCCN(C)C[C@@H]1Oc2cc(C#Cc3ccc(F)cc3)ccc2S(=O)(=O)N([C@H](C)CO)C[C@@H]1C	-24	14	11	·	·	·	·
O=C(N[C@H]1CC[C@@H](CC(=O)N2CCOCC2)O[C@@H]1CO)c1ccc2c(c1)OCO2	15	3	-7	·	·	·	·
C[C@H](CO)N1C[C@H](C)[C@@H](CN(C)C(=O)C2CCC2)Oc2cc(C#C[C@@H](C)O)ccc2S1(=O)=O	48	15	-2	·	·	·	·
CN(C)C(=O)C[C@@H]1C[C@H]2c3cc(NS(C)(=O)=O)ccc3O[C@H]2[C@H](CO)O1	23	-23	2	·	·	·	·
O=C(C[C@H]1CC[C@@H]2[C@H](COC[C@@H](O)CN2Cc2cc(F)ccc2F)O1)N[C@@H]1CCN(Cc2ccccc2)C1	-66	79	8	·	·	·	·
C[C@@H]1CCCCO[C@H](CN(C)C(=O)Nc2ccc(F)cc2)[C@H](C)CN([C@@H](C)CO)C(=O)c2cc(NC(=O)C3CCCCC3)ccc2O1	-75	?	6	97*	48	-2	18
CCC(=O)N(C)C[C@@H]1Oc2cc(C#CCC3CCCC3)ccc2S(=O)(=O)N([C@H](C)CO)C[C@@H]1C	-55	105*	4	107*	87	4	97*
C[C@@H]1CN([C@H](C)CO)C(=O)c2cc(NS(=O)(=O)c3ccc(Cl)cc3)ccc2O[C@@H](C)CCCCO[C@H]1CN(C)S(=O)(=O)c1ccccc1	-36	·	-1	·	·	·	·
CC(C)(O)C#Cc1cccc(-c2nc(C(=O)N[C@@H]3CCN(Cc4ccccc4)C3)cc3c2[C@@H](CCO)N(S(=O)C(C)(C)C)C3)c1 (some centres undefined)	-72	·	3	·	·	·	·
COc1ccccc1-c1cnc2c(c1)C(=O)N([C@H](C)CO)C[C@@H](C)[C@H](CN(C)Cc1cncnc1)O2	-11	-9	7	·	·	·	·
